Compound activity (PubChem BioAssay)
F508del corr – correctors of CFTR F508del function in bronchial epithelial cells; AID 720511; 0.36% of 350,000 active; CFBE cells, YFP halide quenching; stimulated with forskolin plus potentiator P3; % fluorescence drop versus neutral controls; activity (quench increase), % at 7.58 µM;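 active means mean added fluorescence quench of at least 8% versus neutral control, with both replicates also reaching 8%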;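 further: cells transiently co-express mutant CFTR-F508del with the halide-sensitive YFP; corrector assay measuring rescue of mutant channel to the surface after 24 h compound exposure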
SKN-1 inh – C. elegans SKN-1 inhibition. C. elegans VP596 Pgst-4::GFP/RFP ratio, acrylamide-induced, 24 h. inhibition, % at 21.8 µM. 0.49% of 360,000 active;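 active means interference check ratio from 0.5 to 1.5 plus GFP to RFP signal ratio inhibition reaching or exceeding a fixed threshold, cut at about 30% in these data, passing the limit was not always enough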
NRP1-CendR mod – NRP-1/CendR interaction modulation | O14786 | FAM-RPARPAR peptide binding to NRP-1, fluorescence polarization | inhibition, % at 25 µM | 0.85% of 360,000 active;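 active means inhibition or corrected inhibition above about 18%, plus a signal ratio from 0.5 to 1.5, limit read from the data, passing the limit was not always enough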
ATG4B inh – blocks human ATG4B protease cleavage of LC3 substrate; Q9Y4P1; 0.51% of 340,000 active; ATG4B cleavage of LC3-PLA2, NBD-HPC fluorescence, 1 h; inhibition, % at 8.33 µM; AID 504462; in the data active means inhibition above about 40%
Target sequence (Q9Y4P1 whole entry, looked up): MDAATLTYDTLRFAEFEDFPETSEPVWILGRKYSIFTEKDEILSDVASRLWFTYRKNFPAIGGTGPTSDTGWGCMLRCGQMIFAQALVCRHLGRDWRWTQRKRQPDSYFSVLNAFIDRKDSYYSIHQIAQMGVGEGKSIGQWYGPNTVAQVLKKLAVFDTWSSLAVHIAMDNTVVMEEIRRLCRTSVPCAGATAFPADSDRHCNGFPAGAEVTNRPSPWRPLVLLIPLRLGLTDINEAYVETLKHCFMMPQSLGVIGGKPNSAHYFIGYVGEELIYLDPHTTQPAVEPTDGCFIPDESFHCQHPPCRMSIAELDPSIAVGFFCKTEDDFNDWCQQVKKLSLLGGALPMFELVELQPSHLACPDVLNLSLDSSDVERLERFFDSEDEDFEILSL
MPTP inh – inhibitors of mitochondrial permeability transition pore | isolated mouse mitochondria, Ca2+ swelling absorbance, 30 min | inhibition, % at 10 µM | 1.4% of 360,000 active | AID 602449;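 active means inhibition of 50% or more, scaled per plate between neutral and stimulator controls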;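 further: 0% = DMSO wells given calcium and 100% = 1 mM EGTA wells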
ATG4B confirm – ATG4B (human) inhibition, single-dose confirmed; shares compounds with ATG4B inh; ATG4B protease fluorescent substrate cleavage assay; inhibition, % at 8.33 µM; 92% of 320 active; AID 504757; in the data active means inhibition above about 39%
PLA2 ctr – inhibits human PLA2, flagging false ATG4B inhibitors; shares compounds with ATG4B inh; purified PLA2, NBD-C6-HPC fluorescence, 45 min; inhibition, % at 8.33 µM; 66% of 1,600 active; AID 588402; in the data active means inhibition above about 50%
Target sequence (P04054 whole entry, looked up): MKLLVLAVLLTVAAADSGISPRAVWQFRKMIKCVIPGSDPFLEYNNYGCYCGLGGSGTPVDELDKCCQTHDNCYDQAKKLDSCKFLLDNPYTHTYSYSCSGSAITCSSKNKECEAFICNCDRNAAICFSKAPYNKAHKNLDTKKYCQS
MPTP counter – mitochondrial membrane potential, counter-screen; inhibition, % at 10 µM; 78% of 5,000 active; shares compounds with MPTP inh; AID 624504; isolated mitochondria, Rhodamine 123 fluorescence; in the data active means inhibition above about 22%;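 further: 0% = DMSO vehicle and 100% = positive control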
Starred values were filed as active, the others as inactive; nt = no result shown. Hits are enriched below; roughly 2.7% of the tested compounds scored in any of these assays.

SMILES	F508del corr	SKN-1 inh	NRP1-CendR mod	ATG4B inh	MPTP inh	PLA2 ctr	MPTP counter	others
Cc1cc(/C=C2\C(=N)N3N=C(c4ccco4)SC3=NC2=O)c(C)n1Cc1ccccc1	-0.5	-12.3	-45.6	27.5	45.9	nt	nt
Cc1noc(C)c1NC(=O)N(C)C[C@@H]1Oc2cc(C#CCC3CCCC3)ccc2S(=O)(=O)N([C@H](C)CO)C[C@@H]1C	0.8	nt	nt	nt	nt	nt	nt
CCCCn1c(NC(=O)c2ccccc2)c(C#N)c2nc3ccccc3nc21	nt	9.7	-66.6	54.9*	86.6*	60.3*	79.5*
Cc1ccc(Cl)cc1N1CCN(C(=O)CSc2nnc3n2C(C)(C)Cc2ccccc2-3)CC1	nt	15.7	-4.3	44.4*	94.0*	69.0*	90.0*
C=CC[n+]1c(-c2ccc(C)cc2)csc1Nc1ccc(NC(C)=O)cc1	-0.8	-9.1	6.0	2.9	-0.6	nt	nt
CCCn1nc([N+](=O)[O-])c(C(C#N)c2nc3ccccc3s2)c(Cl)c1=O (stereo not given)	nt	17.8	34.4*	83.8*	111.9*	85.3*	46.4*
Nc1ncc(Br)cc1S(=O)(=O)Nc1cc(C(F)(F)F)cc(C(F)(F)F)c1	-0.4	-7.8	0.9	57.0*	85.1*	46.6	84.6*	ATG4B confirm=56.4*
CCC1(CC)NC(=O)N(CC(=O)OCC(=O)Nc2ccc(F)c(F)c2F)C1=O	0.6	-5.8	0.9	-0.1	-0.3	nt	nt
COC(=O)c1ccc(Cn2nc(C)c(Br)c2C)cc1	nt	3.8	11.7	-3.4	18.8	nt	nt
Cc1ccc(C)c(S(=O)(=O)NCc2ccncc2)c1	nt	7.5	8.0	-6.6	7.1	nt	nt
Cc1c(Cl)c([N+](=O)[O-])nn1CCCC(=O)Nc1cc(Oc2ccccc2)cc([N+](=O)[O-])c1	0.5	1.4	-4.4	88.7*	85.0*	88.0*	83.5*
Cc1c(Cl)cccc1NC(=S)NCc1ccccc1Cl	nt	3.7	-9.5	78.7*	84.2*	83.4*	94.4*
CCCN1[C@@H]2c3ccc(C4=CCCCC4)c(=O)n3C[C@@H]2[C@@H](CO)[C@@H]1C(=O)N(C)C	-1.3	nt	nt	nt	nt	nt	nt
CCCNC(=O)N(C)C[C@@H]1Oc2ncc(C#CC3CC3)cc2C(=O)N([C@H](C)CO)C[C@@H]1C	1.5	nt	nt	nt	nt	nt	nt
COc1ccc(/C=C2/C(=O)N(c3nc4ccccc4s3)N=C2CSc2ccc(Cl)cc2)cc1	nt	1.5	-5.6	56.3*	91.1*	42.9	56.5*
Cc1ccc(SCc2cc(-c3ccc(Cl)cc3)no2)cc1	nt	19.6	11.7	-2.3	4.0	nt	nt
O=C(O)Cn1cnc2c(OCc3ccccc3)ncnc21	0.4	3.5	-3.9	nt	-2.0	nt	nt
Oc1ccc(Cl)cc1Sc1cc(Cl)ccc1O	-3.3	10.2	2.1	47.0*	70.0*	24.7	68.3*	ATG4B confirm=58.6*
COc1ccc(CN2[C@H](CO)[C@H]3c4ccccc4N(C(=O)CC(F)(F)F)C[C@H]32)cc1	-2.8	nt	nt	nt	nt	nt	nt
COc1cc([N+](=O)[O-])cc(/C=N/NC(=O)c2ccc(C)nc2)c1O	nt	-1.1	-8.5	5.8	-14.0	nt	nt
COc1ccc2c(c1)[nH]c1c(N3CCN(Cc4ccc5c(c4)OCO5)CC3)ncnc12	nt	21.2	-3.7	44.6*	88.5*	58.1*	90.6*
COc1ccc(Cl)cc1C(=O)Nc1ccc(NC(C)=O)cc1	3.4	17.7	-4.6	2.7	-0.1	nt	nt
Cc1ccc(C(=O)NNC(=S)Nc2cccc(Cl)c2Cl)cc1[N+](=O)[O-]	-5.6	7.1	5.4	47.9*	103.3*	33.8	84.9*	ATG4B confirm=78.0*
Clc1ccc2c(N/N=C/c3ccccc3Br)ccnc2c1	-8.0	28.0	-6.7	48.0*	57.4*	27.1	98.5*	ATG4B confirm=56.4*
CO[C@H]1CN(C)C(=O)c2cc(NC(=O)C3CCCC3)ccc2OC[C@@H](C)N(CCC(F)(F)F)C[C@H]1C	-0.4	nt	nt	nt	nt	nt	nt
SMILES	F508del corr	SKN-1 inh	NRP1-CendR mod	ATG4B inh	MPTP inh	PLA2 ctr	MPTP counter	others
COc1cc(C2Nc3cc(Cl)c(S(N)(=O)=O)cc3S(=O)(=O)N2)cc(OC)c1OC (stereo not given)	nt	-11.0	-7.5	8.6	0.1	nt	nt
CC(/C=C1\SC(=S)N(NS(=O)(=O)c2ccc(C)cc2)C1=O)=C\c1ccccc1	0.2	-4.7	-75.8	62.1*	53.6*	71.8*	40.7*
O=C(Nc1ccc(Cl)cc1)NC1CCCCC1Cc1ccco1 (stereo not given)	nt	-5.4	-7.8	69.5*	104.7*	80.1*	83.0*
CC(C)CSC1=NSC2=NC(=O)/C(=C\c3coc4ccccc4c3=O)C(=N)N12	nt	-8.0	134.2	49.8*	89.3*	52.6*	61.4*
COc1ccccc1C#Cc1ccc2c(c1)O[C@@H](CN(C)Cc1cccnc1)[C@@H](C)CN([C@@H](C)CO)S2(=O)=O	2.9	nt	nt	nt	nt	nt	nt
CCn1nc([N+](=O)[O-])c(C(C#N)c2nc3ccccc3n2C)c(Cl)c1=O (stereo not given)	nt	11.4	14.7	71.7*	53.8*	74.7*	66.5*
O=C(c1ccc2c(=O)n(C3CCCC3)c(=S)[nH]c2c1)N1CCc2ccccc21	nt	4.8	-0.5	54.0*	79.6*	76.8*	68.6*
N=C1/C(=C/c2coc3ccccc3c2=O)C(=O)N=C2SC(c3ccco3)=NN12	nt	-5.9	134.7	44.6*	63.5*	16.6	71.3*
Fc1ccc2[nH]c3c(NCc4ccccc4)ncnc3c2c1	-3.6	8.4	1.5	49.7*	83.9*	65.3*	75.4*
O=C1N/C(=N\N=C\c2cccs2)SC1Cc1cccc(Cl)c1 (stereo not given)	nt	-4.5	4.8	10.6	1.8	nt	nt
COc1ccc(CN(C)C[C@H]2OCCCC[C@H](C)Oc3ccc(NC(=O)NC4CCCCC4)cc3C(=O)N([C@@H](C)CO)C[C@H]2C)cc1	-0.1	nt	nt	nt	nt	nt	nt
Cc1ccc(NC(=S)NNC(=O)c2cccc([N+](=O)[O-])c2)cc1Cl	-0.1	13.4	2.1	76.9*	78.9*	77.8*	64.5*
O=C(Nc1ccc(F)cc1)N1CC(=O)N2[C@H](CO)[C@H](c3ccc(-c4cccc(F)c4)cc3)[C@H]2C1	2.0	nt	nt	nt	nt	nt	nt
COc1cc2c(cc1OC)C(=O)C(c1ccc3c(c1)OCO3)CC2 (stereo not given)	1.9	18.7	2.9	nt	-1.3	nt	nt
CCCCCCCCCCCCCCCCn1cc[n+](C)c1	-4.1	18.8	6.8	48.5*	57.8*	37.8	99.2*	ATG4B confirm=49.9*
Cc1c(Cl)cccc1NC(=S)NCCC(c1ccccc1)c1ccccc1	nt	9.2	5.3	90.8*	62.4*	93.2*	87.2*
C[C@H]1CN([C@@H](C)CO)C(=O)c2cc(NC(=O)Cc3ccccc3)ccc2O[C@@H]1CN(C)C(=O)Nc1ccc(F)cc1	-0.7	nt	nt	nt	nt	nt	nt
Cc1ccc2c(c1)[nH]c1c(N3CCN(Cc4ccccc4)CC3)ncnc12	nt	16.1	8.1	61.7*	68.1*	78.7*	80.1*
